# HEK cytotox – cytotoxic compounds in HEK 293 cells. actives 6.6% (n = 94,000). Potency, µM (titrated, usually from 115 µM), usual class: inhibitors. HEK 293 viability, ATP luminescence (CellTiter-Glo), 48-72 h; also: nearly all actives have a fitted effect of over 60% in size
#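 CellTiter-Glo luminescence (cellular ATP) was read after 48 or 72 hr of compound exposure at 37 degree Celsius. Cells were HEK 293 plated at 250 cells/well.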
# NIH3T3 tox – NIH 3T3 cell cytotoxicity | NIH 3T3 viability, CellTiter-Glo ATP luminescence, 48-72 h | Potency, µM (highest dose often 96.7 µM), actives largely listed as inhibitors | actives 4.3% (n = 94,000) | AID 1345082; also: nearly all actives have a fitted effect of over 55% in size
#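 Cytotoxicity was measured by CellTiter-Glo ATP luminescence after 48 or 72 h compound exposure at 37 °C. Mouse NIH 3T3 fibroblasts were seeded at 400 cells/well and dosed by 23 nL pin transfer.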
# FLuc inh-1 – blocks purified firefly luciferase enzyme activity; AID 1347043; P08659; actives 2.5% (n = 76,000); Potency, µM (highest dose often 115 µM), usual class: inhibitors; purified P. pyralis luciferase, luminescence, biochemical; also: nearly all actives have a fitted effect of over 65% in size
#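 Luminescence read by CCD imager after adding enzyme (10nM final) to wells holding compound, titrated in qHTS. Substrates 10uM each D-luciferin and ATP; buffer 50mM Tris acetate pH 7.5, 10mM Mg acetate, Tween-20, BSA.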
# hNpr1 antagonist – antagonists of human natriuretic peptide receptor Npr1; P16066; HEK293 hNpr1 GloSensor cGMP, ANP-stimulated luminescence; Potency, µM (titrated, usually from 46.3 µM), usual class: inhibitors; actives 1.6% (n = 76,000); calls by dose curve; also: nearly all actives have a fitted effect of over 60% in size
# Target sequence (P16066 whole entry, looked up): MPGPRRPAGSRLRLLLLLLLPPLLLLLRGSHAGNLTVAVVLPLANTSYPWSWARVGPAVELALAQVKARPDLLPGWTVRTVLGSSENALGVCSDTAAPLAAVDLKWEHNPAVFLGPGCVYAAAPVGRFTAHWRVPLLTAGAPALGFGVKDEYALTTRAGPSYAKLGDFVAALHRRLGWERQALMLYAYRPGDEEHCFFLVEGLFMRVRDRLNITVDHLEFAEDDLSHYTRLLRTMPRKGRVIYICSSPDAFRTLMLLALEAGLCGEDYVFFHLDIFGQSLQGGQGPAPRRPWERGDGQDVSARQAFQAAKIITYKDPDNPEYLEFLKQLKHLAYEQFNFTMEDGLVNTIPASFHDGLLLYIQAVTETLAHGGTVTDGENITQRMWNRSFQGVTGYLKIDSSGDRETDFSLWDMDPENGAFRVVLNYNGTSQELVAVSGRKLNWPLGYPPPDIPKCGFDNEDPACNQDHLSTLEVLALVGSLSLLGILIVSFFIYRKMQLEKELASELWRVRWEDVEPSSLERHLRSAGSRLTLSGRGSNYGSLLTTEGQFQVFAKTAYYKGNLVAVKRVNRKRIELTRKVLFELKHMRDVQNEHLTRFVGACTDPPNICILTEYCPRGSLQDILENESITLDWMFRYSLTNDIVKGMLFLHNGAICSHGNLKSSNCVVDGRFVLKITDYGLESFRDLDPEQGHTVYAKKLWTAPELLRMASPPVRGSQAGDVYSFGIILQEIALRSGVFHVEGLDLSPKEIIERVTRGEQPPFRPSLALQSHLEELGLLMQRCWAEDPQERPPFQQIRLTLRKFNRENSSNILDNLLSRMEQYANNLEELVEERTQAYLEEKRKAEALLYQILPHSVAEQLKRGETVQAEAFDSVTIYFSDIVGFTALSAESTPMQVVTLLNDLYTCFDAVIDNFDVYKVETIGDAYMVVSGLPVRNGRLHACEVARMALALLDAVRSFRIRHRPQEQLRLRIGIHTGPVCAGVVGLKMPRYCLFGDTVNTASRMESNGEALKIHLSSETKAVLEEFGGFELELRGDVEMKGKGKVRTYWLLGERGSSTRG
#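 Compound pre-incubated 30 min at room temperature on GloSensor-loaded HEK293 cells stably carrying hNpr1 and the pGS-40F cGMP biosensor. Stimulation uses hNppA at 0.1 nM final; luminescence is taken at baseline and 20 min post-agonist.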
# FLuc SDR -ATP – binders stabilizing firefly luciferase, without ATP; shares compounds with FLuc inh-1; Purified FLuc-C-HiBiT, Nano-Glo HiBiT luminescence, no ATP; Potency, µM (top dose mostly 32.7 µM), usual class: activators; actives 7.8% (n = 1,300); also: nearly all actives have a fitted effect of over 55% in size
# FLuc SDR ATP – binders stabilizing firefly luciferase, plus ATP. shares compounds with FLuc inh-1. Potency, µM (highest dose often 32.7 µM), actives largely listed as activators. AID 1963319. purified FLuc-C-HiBiT + ATP, HiBiT complementation luminescence. actives 8.7% (n = 1,300);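 also: signal reports ligand binding via conformational change of the enzyme rather than luciferase catalysis; nearly all actives have a fitted effect of over 55% in size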
# FLuc inh-2 – firefly luciferase enzyme inhibition. shares compounds with FLuc inh-1. purified FLuc-C-HiBiT enzyme, luciferin luminescence. Potency, µM (doses to about 32.7 µM), usual class: inhibitors. actives 42% (n = 1,300). AID 1963320; also: nearly all actives have a fitted effect of over 70% in size
# A number is an active result; . = inactive; ? = inconclusive; / = no result given. Compounds with a hit are over-represented: about 11% of the library has one in this group of screens. Unless noted, calls follow the shape of the dose curve; as a rule, active = well fitted curve in the direction sought with a large enough effect; inconclusive = small, poorly fitted or top-dose-only effect, or another doubt; inactive = no such curve, though single readings can be large; an effect the other way counts as inactive or inconclusive.
SMILES,HEK cytotox,NIH3T3 tox,FLuc inh-1,hNpr1 antagonist,FLuc SDR -ATP,FLuc SDR ATP,FLuc inh-2
CCOc1ccc(NC(=O)CCc2c(C)nc3cc(-c4ccc(Cl)cc4)nn3c2C)cc1,/,/,/,/,.,0.989µM,2.79µM
Cc1ccc(-c2nc3ccccc3s2)cc1NC(=O)c1ccc(-c2cccc(Cl)c2)o1,/,/,/,/,.,.,.
c1cncc(Nc2cc3c(cn2)CN(Cc2cnc[nH]2)CCN3)c1,/,/,/,/,.,.,.
CCCCNC(=O)c1cccc2c1CCN2C(=O)Nc1ccccc1,?,.,3.5µM,?,.,2µM,1.6µM
O=C(Nc1cccc(-c2ccc(N3CCOCC3)nn2)c1)Nc1cc(F)ccc1F,79µM,?,0.89µM,10µM,?,?,2.5µM
CC(NC(=O)c1cccc2c1CCN2C(=O)Nc1ccccc1)c1cccnc1 (stereo not given),?,.,6.3µM,.,.,3.1µM,1.8µM
CCOc1ccc(-c2cn3nc(CC(C)C)sc3n2)cc1,/,/,/,/,.,.,5µM
O=C(c1ccc2c(c1)OCO2)N1CC(c2noc(C3CCCN3CC3CC3)n2)C1 (stereo not given),.,.,.,.,/,/,/
O=c1oc2c(CN3CCCC3)c(O)ccc2cc1-c1ccccc1,/,/,/,/,.,.,.
CCOc1ccc2nc(N3CCN(C(=O)c4ccco4)CC3)sc2c1,/,/,/,/,.,.,?
Cc1cn2c(=O)cc(COC(=O)c3cccc(NC(=O)COc4ccccc4Cl)c3)nc2s1,/,/,/,/,.,9.89µM,7µM
c1ccc(-c2ccc3ncc(Nc4ncccn4)n3n2)cc1,?,?,.,.,/,/,/
O=C(NCCc1ccccc1F)c1ccc2oc(-c3ccccn3)nc2c1,.,.,/,/,/,/,/
Cc1ccc2nc(C(=O)N3CCCC3c3cc(C(C)C)on3)cn2c1 (stereo not given),.,.,10µM,.,.,.,?
Cc1ccc(C2Cn3nnc(C(=O)N4CCC(C(=O)NC5CCCCCC5)CC4)c3CO2)cc1 (stereo not given),?,.,?,.,/,/,/
O=C(Nc1cncnc1)C1CCCN1c1nc2ncccc2o1 (stereo not given),.,.,/,/,/,/,/
O=C(Nc1ccccc1)N1CCC2(C1)C(=O)N(CCc1ccccc1)c1ccccc12 (stereo not given),?,?,.,.,/,/,/
COCc1ccc2c(c1)c(OC(C)(C)C(=O)NCCc1ccccn1)nn2Cc1ccccc1,?,?,.,.,/,/,/
CCn1c(C2CCCN(C(=O)Nc3ccc4c(c3)OCCO4)C2)nn(C)c1=O (stereo not given),.,.,6.3µM,.,.,.,?
COc1ccc(-c2cc(N3CCCC(NC(=O)c4ccc5[nH]ccc5c4)C3)n[nH]2)cc1 (stereo not given),?,?,4.47µM,.,.,.,4.95µM
O=C(NCc1cc(F)ccc1F)C1CCN(C(=O)c2ncn3c2COC(c2ccccc2)C3)CC1 (stereo not given),.,.,2.2µM,.,.,?,3.1µM
COc1cc(OC)cc(C(=O)Nc2ccc(-c3nc4ccccc4s3)c(C)c2)c1,/,/,/,/,.,.,.
O=C(NCc1ccc2c(c1)OCO2)C1CCN(c2cc(C(F)(F)F)ncn2)CC1,?,?,10µM,?,.,.,?
Cc1ccc(C(=O)N2CCCN(c3ccc4nnc(C)n4n3)CC2)cc1,.,.,/,/,/,/,/
CN(Cc1nccs1)c1ccc(-c2nc(-c3ccccc3F)no2)cn1,?,.,2.82µM,?,.,.,?
SMILES,HEK cytotox,NIH3T3 tox,FLuc inh-1,hNpr1 antagonist,FLuc SDR -ATP,FLuc SDR ATP,FLuc inh-2
O=C1NCCCCCCN(C(=O)Nc2ccc3c(c2)OCCO3)[C@H]2CCCC[C@@H]12,.,.,4.5µM,?,.,?,8.8µM
COc1ccccc1C(=O)NCCn1ccn2nc(-c3ccc(C)cc3C)cc2c1=O,?,?,10µM,.,.,.,?
Oc1ccccc1CN1CCNc2cc(Nc3ccccc3)ncc2C1,28.2µM,31.6µM,5.62µM,.,.,.,?
Cc1ccc(NC(=O)N2CCc3c(C(=O)NCc4ccco4)cccc32)cc1,?,?,0.089µM,1.1µM,9.9µM,0.078µM,0.05µM
O=C(O)c1cccc2c1CCN2C(=O)Nc1ccc(F)cc1,8.91µM,?,0.0079µM,0.316µM,11.1µM,0.0062µM,0.0035µM
O=C(Nc1nc2c(F)cccc2s1)c1ccc2c(c1)OCCO2,/,/,/,/,9.89µM,?,0.495µM
COc1ccc2[nH]c(C[C@@H]3C[C@@H](C(C)C)[C@H](CN(Cc4ccccn4)Cc4ccccn4)C=C3C)nc2n1,?,?,.,.,/,/,/
COc1ccc(-c2cccc(C(=O)N3CCN(C(=O)c4ccccc4)CC3)c2)nn1,.,.,/,/,/,/,/
Cc1ccc2c(n1)OC1(CCCC1)CN(CC1CC1)C2=O,?,.,/,/,/,/,/
COc1ccc(NC(=O)Nc2cccc(-c3ccc(N4CCOCC4)nn3)c2)cc1,?,.,1.1µM,10µM,?,?,1.8µM
COc1ccc2cc(C3CN(C(=O)Cc4ccc(O)cc4)CCO3)ccc2c1 (stereo not given),?,?,8.9µM,?,.,.,?
CC(=O)N1CCc2ccc(C(=O)NC3CCCCCC3)cc21,?,?,0.35µM,14µM,?,11µM,6.2µM
Fc1ccccc1Cc1cn2cc(-c3ccc(Cl)cc3)nc2s1,/,/,/,/,.,?,1.6µM
COc1ccc(NC(=O)N2CCC(Oc3ccc(-c4noc(C5CC5)n4)cc3)C2)cc1 (stereo not given),?,.,?,?,/,/,/
O=C(N1CCC(c2n[nH]c(=O)n2Cc2ccc(F)cc2)CC1)C1(c2ccccc2)CC1,?,?,.,.,/,/,/
COc1ccc(CN2C[C@H]3CN(Cc4ccc(S(C)(=O)=O)cc4)CCN3C2=O)cc1,?,.,.,?,/,/,/
O=C(c1c(-c2ccccc2)cc(=O)n2c1CCC2)N1CCCC1,.,.,/,/,/,/,/
Cc1cccc(C(=O)Nc2ccc(-c3nc4ccccc4s3)cc2Cl)c1,/,/,/,/,.,.,.
COCCNc1cc(-c2ccc3ccccc3n2)c2cc[nH]c2n1,?,?,10µM,.,.,.,?
CC(=O)N1CCNc2cc(Nc3ccc(F)cc3)ncc2C1,?,?,2.24µM,?,?,?,5.7µM
CC(C)CCNC(=O)c1cnc2c(c1)N([S+](=O)([O-])c1cccnc1)CCC2,.,?,.,.,/,/,/

# Source: PubChem BioAssay (National Center for Advancing Translational Sciences (NCATS))
